An excerpt weighted towards active compounds, which were near 3.1% of everything screened.
CF NFkB inh: inhibitors of PAF-induced NF-kB signaling, primary screen, cell-based, GFP fluorescence, uHTS; AID 588850, 2011; actives 0.86% (n = 360,000); inhibition, % at 5 µM; KKLEB NF-kB-GFP reporter, GFP fluorescence overnight;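 active = at least 50% inhibition at 5 µM, scaled per plate between neutral and stimulator controls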;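 also: PAF is a Pseudomonas aeruginosa culture filtrate used as stimulus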
HIF-2a inh: HIF-2a reporter inhibitors, primary screen, luminescence, 786-0 RCC cells | 786-0 RCC cells HIF-2a reporter, luciferase luminescence, overnight | inhibition, % at 18.8 µM | actives 0.72% (n = 360,000) | AID 624352, 2012;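 active = inhibition of the luminescence signal of 40% or more relative to plate controls, in a single-dose primary screen at 18.75 µM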
PPC-1+TRAIL kill: compounds killing PPC-1 cancer cells with TRAIL present, primary screen, TRAIL potentiator project, ATPLite luminescence, uHTS. PPC-1 cells + TRAIL, ATPLite viability luminescence. cell killing (% activity), % at 4 µM or 5 µM. actives 0.41% (n = 220,000). AID 1443, 2008;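 active = cell killing above 50% in the first pass at 4 µM, then a duplicate retest at 5 µM averaging 50% or more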
C8 TRAIL sens: viability loss with TRAIL in NB7+C8 cells, primary screen, TRAIL sensitizer project, cell-based, ATPlite luminescence | actives 1% (n = 360,000) | inhibition (viability loss, TRAIL sensitization), % at 10 µM;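 active = compounds causing at least 50% loss of cell viability in the single-dose screen, relative to plate controls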
KKLEB cytotox: cytotoxicity in KKLEB CF airway cells, primary screen, cytotoxicity control for CF NF-kB inhibitor project, cell-based, uHTS, fluorescence assay plates. actives 0.36% (n = 360,000). AID 602141, 2011. activity change (cytotoxicity), % at 5 µM. KKLEB CF airway cells viability, ATPlite luminescence, overnight; stronger effect = lower value; cells stimulated with P. aeruginosa culture filtrate;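 active = corrected activity change at or below -50% at 5 µM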
Peg3 prom inh: Peg3 promoter-driven luciferase inhibitors, primary screen, cell-based, HeLa, luciferase luminescence; HeLa PEG-Prom luciferase reporter, overnight; inhibition, % at 20 µM; actives 1.7% (n = 360,000); AID 588405, 2011;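 active = inhibition of at least 50% at 20 µM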
Large screens that a line does not name were inactive.

Cn1cc(/C=C/c2cc[n+](C)cc2)c2cc(Cl)ccc21	Peg3 prom inh 51 (no result: PPC-1+TRAIL kill)
Cc1sc2nc(CN(C(=O)NC3CCCCC3)C3CCCCC3)[nH]c(=O)c2c1C	Peg3 prom inh 50
COc1ccc(-c2nsc3c(N4CCN(S(=O)(=O)c5ccccc5F)CC4)ncnc23)cc1	none
Cc1ccc(NC(=O)c2nc[nH]c2C(=O)Nc2ccccc2F)cc1	none (no result: PPC-1+TRAIL kill)
O=C(Nc1ccc(C(=O)N2CCCCC2)cc1)c1ccccc1	none (no result: PPC-1+TRAIL kill)
CC(C(=O)NCCc1ccc(Cl)cc1)n1c(=O)c2cccn2c2cccnc21 (stereo not drawn)	none (no result: PPC-1+TRAIL kill)
O=C(Nc1cccc([N+](=O)[O-])c1)c1ccc([N+](=O)[O-])o1	CF NFkB inh 70.0 (no result: PPC-1+TRAIL kill)
CC12C(=O)N(c3nccs3)C(=O)C1(C)C1CCC2O1 (stereo not drawn)	none (no result: PPC-1+TRAIL kill)
N#Cc1cc([N+](=O)[O-])c(-n2nnc3ccccc32)c([N+](=O)[O-])c1	none
Cc1cc2nc(-c3ccc(SCC(=O)Nc4ccc(S(=O)(=O)NC5CC5)cc4)nc3)[nH]c2cc1C	PPC-1+TRAIL kill 52, C8 TRAIL sens 84
COc1ccc(C(=O)O/N=C(\N)c2ccc(OC)c(OC)c2)cc1	C8 TRAIL sens 62 (no result: PPC-1+TRAIL kill)
Cc1occc1-c1nnc(SCC(=O)Nc2ccccn2)o1	none
O=C(NCC1CCCO1)c1cc2cc(Cl)ccc2[nH]1 (stereo not drawn)	none (no result: PPC-1+TRAIL kill)
Cc1ccc(-n2nc3c(N4CCC(C(=O)NCCc5ccco5)CC4)nnc(C)c3c2C)cc1	none (no result: PPC-1+TRAIL kill)
CCC(Oc1ccccc1)C(=O)Nc1nnc(C)s1 (stereo not drawn)	none
CCOC(=O)N1CCc2c(sc(NC(=O)CN3CCN(C)CC3)c2C(=O)Nc2ccccc2)C1	none
CC(=NNC(=S)N(Cc1ccccn1)Cc1ccccn1)c1cnccn1	Peg3 prom inh 53.9 (no result: PPC-1+TRAIL kill)
Cc1ccc(S(=O)(=O)N2C[C@H]3[C@H]4C(=O)N(Cc5ccccc5)C(=O)[C@H]4CC(=O)[C@H]3[C@@H]2c2ccccc2)cc1	none (no result: PPC-1+TRAIL kill)
O=C(O)CCn1c(=O)[nH]c(=O)n(CCC(=O)O)c1=O	Peg3 prom inh 88.9
CC(=O)Nc1cccc(NC(=O)C(=O)c2cn(CC(=O)N3CCCC3)c3ccccc23)c1	none (no result: PPC-1+TRAIL kill)
Cc1ccc(S(=O)(=O)N2C[C@H]3n4c(=O)ccc(=O)n4C[C@H](OC(=O)NCC4CCCCC4)[C@@]3(O)C2)cc1	Peg3 prom inh 94 (no result: PPC-1+TRAIL kill)
O=C(N/N=C/c1sc(=O)n(Cc2ccc(Br)cc2)c1Cl)c1ccco1	CF NFkB inh 64, KKLEB cytotox -75, Peg3 prom inh 84 (no result: PPC-1+TRAIL kill)
O=C(NC1CCSc2ccccc21)c1ccc(F)c(S(=O)(=O)N2CCOCC2)c1 (stereo not drawn)	none (no result: PPC-1+TRAIL kill)
CC(C)(C)c1ccc(-n2nc(C#N)c(Cl)cc2=O)cc1	CF NFkB inh 91, HIF-2a inh 92, KKLEB cytotox -101, Peg3 prom inh 104
Cc1ccc(-c2nc3ccccc3[nH]2)s1	C8 TRAIL sens 56
COc1ccc(OCCN2CCC(C(=O)NC(C)c3cccc4ccccc34)CC2)cc1 (stereo not drawn)	none (no result: PPC-1+TRAIL kill)
Cc1cc(NC(=O)CSc2nc3c([nH]c4ccccc43)c(=O)n2-c2cccc(C(F)(F)F)c2)no1	none
CC(C)(C)c1ccc(OC(=O)Nc2ccc(O)c(C(=O)O)c2)cc1	HIF-2a inh 69
COc1ccc(NC(=O)CN2C(=O)NC(C)(C3CC3)C2=O)cc1S(=O)(=O)N1CCCCC1 (stereo not drawn)	none (no result: PPC-1+TRAIL kill)
Cc1ccc(C(=O)Nc2nc(=O)n(C(=O)CC(C)C)s2)cc1	none
Cc1nc([N+](=O)[O-])c(SCC(N)=O)n1Cc1ccccc1	none
CC(/C=N/n1c(-c2ccco2)n[nH]c1=S)=C\c1ccco1	none
CCOc1ccccc1/C=N/NC(=O)C[n+]1ccccc1	none (no result: PPC-1+TRAIL kill)
Clc1ccc(-c2noc3c2-c2nc(Cc4cccc5ccccc45)sc2CC3)cc1	none (no result: PPC-1+TRAIL kill)
CN1CCN(c2ccc3sc(-n4ccc5ccccc54)nc3c2)CC1	C8 TRAIL sens 68 (no result: PPC-1+TRAIL kill)
CCc1ccc([C@@H]2C[C@H]3[C@@H](CN2S(=O)(=O)c2ccc(C)cc2)C(=O)C[C@@H](c2ccc(Cl)cc2)N3S(=O)(=O)c2ccc(C)cc2)cc1	none (no result: PPC-1+TRAIL kill)
OC(CCN1CC2CCC(CC2)C1)(Cc1ccccc1)c1ccco1 (stereo not drawn)	none (no result: PPC-1+TRAIL kill)
O=c1cc(C(F)(F)F)[nH]c2ccc(OC(F)(F)F)cc12	none
Cn1nc(C(C)(C)C)cc1C(=O)N1CCCC(C)(C(=O)NS(=O)(=O)C2CC2)C1 (stereo not drawn)	none (no result: PPC-1+TRAIL kill)
CC1=NNC(=O)/C1=C\c1cn(-c2ccccc2)nc1-c1ccccc1	CF NFkB inh 94, HIF-2a inh 95, C8 TRAIL sens 63, Peg3 prom inh 104
COc1ccc(NC(=O)N(C)[C@H]2C[C@H]3c4[nH]c5ccc(-c6ccc(OC)cc6)cc5c4CCN3C[C@H]2[C@H](C)O)cc1	Peg3 prom inh 98 (no result: PPC-1+TRAIL kill)
C[C@@H]1CN([C@@H](C)CO)S(=O)(=O)c2ccc(Br)cc2O[C@@H]1CN(C)C(=O)C1CC1	none (no result: PPC-1+TRAIL kill)
CC(C)(C)c1ccc(C(=O)Nc2cccc([N+](=O)[O-])c2)cc1	C8 TRAIL sens 54.5
COc1ccc(CCN2C(=O)c3cccc4cccc(c34)C2=O)cc1OC	none
CCN(CC)S(=O)(=O)c1cc(NC(=O)c2cc(-c3ccccn3)nc3ccccc23)ccc1C	none
COCOCCn1cc(CN2CCS(=O)(=O)N(Cc3ccc(-c4ccc(Cl)c(Cl)c4)cc3)C(C)C2=O)nn1 (stereo not drawn)	Peg3 prom inh 93 (no result: PPC-1+TRAIL kill)
Cc1ccc(C)c(OCCn2cc(/C=C(\C#N)C(=O)NCc3ccco3)c3ccccc32)c1	CF NFkB inh 57, KKLEB cytotox -58
O=C(NN1CCCCCC1)c1ccccc1F	none (no result: PPC-1+TRAIL kill)
Cc1cc2ccccn2c1C(=O)c1ccc([N+](=O)[O-])o1	Peg3 prom inh 99
CCCc1c(C(=O)N/N=C/C=C/c2ccccc2)nnn1-c1nonc1N	C8 TRAIL sens 55 (no result: PPC-1+TRAIL kill)
Cc1ccc(-c2csc(=Nc3cccnc3)n2CCCn2ccnc2)cc1C	CF NFkB inh 75
CCOC1=CC2=C(C(=O)C(Cl)=CC2=O)[C@@H]2CN(S(=O)(=O)c3ccc(C)cc3)[C@@H](c3ccccc3)[C@H]12	HIF-2a inh 57 (no result: PPC-1+TRAIL kill)
COc1cccc(-n2c(SCC(=O)N3CCCCC3)nc3c([nH]c4ccccc43)c2=O)c1	C8 TRAIL sens 54
COc1ccc(NC(=O)CNc2ccccc2C(C)=O)cc1S(=O)(=O)N1CCOCC1	none (no result: PPC-1+TRAIL kill)
Cc1c(O)ccc(/C=N/Nc2ncccc2[N+](=O)[O-])c1O	none (no result: PPC-1+TRAIL kill)
CN(Cc1cn(Cc2ccc(F)cc2)nn1)C1CN(Cc2cn(Cc3ccc(F)cc3)nn2)S(=O)(=O)C1 (stereo not drawn)	none (no result: CF NFkB inh, PPC-1+TRAIL kill, KKLEB cytotox, Peg3 prom inh)
CCOC(=O)/C=C/C(=O)Nc1ccc(S(=O)(=O)N(C)c2ccccc2)cc1	Peg3 prom inh 59.2
CCOC(=O)C(CC)c1cc2n(c(=O)c1C#N)CCC21OCCO1 (stereo not drawn)	none (no result: PPC-1+TRAIL kill)

Assay outcomes deposited in PubChem BioAssay by Sanford-Burnham Center for Chemical Genomics.
